The sample as a whole holds a higher share of hits than the screen did.
Sfp inh: Sfp phosphopantetheinyl transferase inhibition; Q9F4F7; Biochemical Sfp PPTase activity, qHTS; Potency, µM, for inactives: largest response in the series, negative = inhibition, usual class: inhibitors; 3.5% of 310,000 active; AID 1490;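 also: the enzyme is Sfp with the accession as filed and its product quenches rhodamine fluorescence; 0% = enzyme reaction without inhibitor and -100% = no enzyme wells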
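After 15 min at room temperature with compound, 15 nM Sfp received 5 uM rhodamine-CoA plus 12.5 uM BHQ-2-ybbR (50 mM Hepes pH 7.6, 10 mM MgCl2). Rate came from the fluorescence difference over 30 min, ex 525/em 598 nm.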
G9a block: inhibitors of human histone lysine methyltransferase G9a; Q96KQ7; G9a H3K9 monomethylation, AlphaScreen, 2 h; Potency, µM (series often up to 102 µM), inactives show at the highest dose activity, negative = inhibition, actives largely listed as inhibitors; 8.8% of 350,000 active; AID 504332; also: % is scaled to controls: 0 for no effect and ±100 for the full control effect; nearly all actives have a fitted effect of over 75% in size
Target sequence (Q96KQ7 913-1193 limits assumed): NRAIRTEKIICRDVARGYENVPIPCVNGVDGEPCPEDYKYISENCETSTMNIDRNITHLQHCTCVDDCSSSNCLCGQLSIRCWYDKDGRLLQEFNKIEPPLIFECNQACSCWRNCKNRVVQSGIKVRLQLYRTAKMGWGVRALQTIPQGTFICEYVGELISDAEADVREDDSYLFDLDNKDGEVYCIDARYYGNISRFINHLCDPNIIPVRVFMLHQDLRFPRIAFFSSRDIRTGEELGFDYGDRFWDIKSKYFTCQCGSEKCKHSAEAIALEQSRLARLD
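AlphaScreen detection with an anti-monomethyl H3K9 antibody quantified product after a 2 h room-temperature reaction containing 500 nM biotinylated H3K9 peptide, 20 µM SAM and 20 nM enzyme, which had been preincubated 15 min with compound.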
12-LOX inh: inhibitors of human 12S-lipoxygenase ALOX12 | P18054 | purified 12hLO, xylenol orange hydroperoxide absorbance | Potency, µM (titrated, usually from 108 µM), for the others: at the top dose activity change, negative = inhibition, actives largely listed as inhibitors | 1.1% of 580,000 active | AID 1671190; also: % is scaled to controls: 0 for no effect and ±100 for the full control effect
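Purified human 12hLO (150 nM final) in 25 mM Hepes, 0.01% Triton X-100, pH 7.0 was preincubated 15 min at room temperature with compound. Then 40 uM arachidonic acid was added, 30 min. Hydroperoxide was read by Fe-XO absorbance ratio 573/405 nm.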
VDR inhibitor: blocks the human vitamin D receptor. P11473. VDR-SRC2-3 peptide fluorescence polarization, 2 h. Potency, µM, for inactives: max response, negative = inhibition, usual class: inhibitors. 0.93% of 400,000 active. AID 504847; also: % is scaled to controls: 0 for no effect and ±100 for the full control effect
Target sequence (P11473 whole entry, looked up): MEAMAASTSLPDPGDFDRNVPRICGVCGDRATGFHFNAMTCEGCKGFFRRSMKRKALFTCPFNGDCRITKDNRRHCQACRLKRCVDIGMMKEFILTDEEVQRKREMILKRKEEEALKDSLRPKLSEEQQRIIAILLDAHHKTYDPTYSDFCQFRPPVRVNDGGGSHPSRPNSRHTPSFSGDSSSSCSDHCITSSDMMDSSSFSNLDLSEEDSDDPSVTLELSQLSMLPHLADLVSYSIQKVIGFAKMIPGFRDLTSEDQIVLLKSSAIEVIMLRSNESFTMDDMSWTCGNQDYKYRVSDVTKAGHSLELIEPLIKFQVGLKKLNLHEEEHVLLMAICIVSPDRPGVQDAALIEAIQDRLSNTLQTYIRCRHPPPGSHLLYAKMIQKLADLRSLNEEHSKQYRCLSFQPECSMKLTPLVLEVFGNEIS
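FP read-out; VDR + SRC2-3 coactivator peptide; 23 nl compound by pintool; 2 h RT incubation; reagents held at 4 deg C, protected from light.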
Glioma ERSR ind: induces the endoplasmic reticulum stress response in human glioma cells; U87-MG GRP78 promoter luciferase reporter, 16 h; Potency, µM, for inactives: at the top dose activation, usual class: activators; 0.02% of 420,000 active; also: series mostly up to about 76 µM; % of control where 0% means no effect; nearly all actives have a fitted effect of over 35% in size
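ERSR induction read as luciferase luminescence (Bright-Glo, 10 min at room temperature) in stably transfected human U87-MG glioma cells exposed to compounds for 16 h, using GRP78 as sensor.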
Active calls of the source: *; u = inconclusive; x = no result shown; ! = not active in a repeat; [ ] = remark or other dose. Calls follow the shape of the dose curve; as a rule, active = well fitted curve in the direction sought with a large enough effect; inconclusive = small, poorly fitted or top-dose-only effect, or another doubt; inactive = no such curve, though single readings can be large; an effect the other way counts as inactive or inconclusive. Potency is read from the fitted curve at half-maximal effect.

SMILES	Sfp inh	G9a block	12-LOX inh	VDR inhibitor	Glioma ERSR ind
O=C(N/N=C/c1oc(O)c2ccccc12)c1ccccc1O	29.9%	35.5µM*	-6.2%	-17.2%	-0.3%
COC(=O)[C@@]1(Cc2ccc(F)cc2)[C@H]2c3cc(C(=O)N4CCCC4)n(CCSCCO)c3C[C@H]2CN1C(=O)c1ccccc1	5.6%	x	-16.7%	x	x
COCCOC1CCN(C(=O)c2cc(C)n(CCOC)c2C)CC1	x	x	92.5%	x	x
Cc1ccccc1C1C2=C(Nc3[nH]n(-c4ccccc4)c(=O)c31)c1ccccc1C2=O (stereo not drawn)	-10.4%	7.94µM*	x	x	x
Nc1ccc(N2CCCCC2)c(S(=O)(=O)Nc2ccccc2Cl)c1	28.2µM*	14.1µM*	u	-14.5%	6.6%
CC(C)CNC(=O)COC(=O)c1c2c(nc3ccccc13)/C(=C\c1cccs1)CC2	x	x	u	-0.7%	3.5%
FC(F)(F)c1cnc(SCc2cn3ccsc3n2)c(Cl)c1	x	x	-7.8%	x	x
COC(=O)CCNC(=O)C(C)(C)c1ccccc1	x	x	12.1%	x	x
O=C(c1ccc2cccnc2c1O)N1CCCC(CCc2ccccc2F)C1 (stereo not drawn)	x	x	5.9%	x	x
O=C(NC(=S)NCCCN1CCOCC1)c1ccco1	-17.1%	39.8µM*	-2.3%	-7.8%	1.8%
CCOc1ccc(NC(=O)c2c(NCc3cccnc3)sc3c2CCCC3)cc1	x	2.82µM*	u	u	1.7%
CC(C)Oc1cccc(C(=O)Nc2ccc3oc(-c4ccncc4)nc3c2)c1	x	x	6.6%	x	x
Cc1cc2c(cc3c(SCc4ccc(Cl)cc4)nnc(C)n32)o1	x	4.47µM*	3.0%	0.5%	-1.9%
Cc1ccc(C(=O)CSc2nnc(CNc3nc(-c4ccccc4)cs3)n2C)cc1	-3.9%	35.5µM*	-8.7%	-10.9%	-6.3%
Cc1ccc(C(=O)NC2CCCN(c3cc(-c4ccc(F)cc4)[nH]n3)C2)cn1 (stereo not drawn)	x	x	43.4%	x	x
Cc1cccc(C(=O)NC(=S)NC(C)c2ccccc2)c1 (stereo not drawn)	x	x	6.31µM*	-27.2%	0.3%
CO/N=C\CC(=O)Nc1ccc(Cl)c(Cl)c1	8.6%	20.5%[59 µM]	39.8µM*	-11.2%	-2.7%
CCn1c(=O)c2ccccc2n(CC(=O)Nc2cccc3cccnc23)c1=O	x	x	-0.2%	x	x
Oc1ccc(/C=N/Nc2ccc(Cl)nn2)cc1O	79.4µM*	-13.8%	u	-1.8%	16.0%
O=C(Cn1nc(-c2ccco2)ccc1=O)Nc1ccc(Cl)c(Cl)c1	56.2µM*	u	u	1.9%	-1.9%
CCCc1ccc(NC(=O)Cn2cnc3c2c(=O)n(C)c(=O)n3C)cc1	x	x	-41.5%	x	x
CCCCC(=O)Nc1cccc(C(=O)OCc2cc(=O)n3nc(CCCC)sc3n2)c1	x	x	-23.5%	x	x
N#C/C(=C\N1CCOCC1)c1ccccc1	8.3%	38.3%[12.7 µM]	6.1%	-5.2%	0.5%
CCOC(=O)c1cc(-c2ccco2)nc2c1c(C)nn2-c1ccccc1Cl	x	x	31.6µM*	x	x
S=c1[nH]nc(CSCc2ccccc2Cl)n1C1CCCCC1	12.8%	3.55µM*	44.7µM*	-14.9%	-4.3%
SMILES	Sfp inh	G9a block	12-LOX inh	VDR inhibitor	Glioma ERSR ind
Cc1ccc(CNC(=O)CSc2nc3ccsc3c(=O)n2CCC(C)C)cc1	x	x	-8.3%	x	x
O=C(CSc1n[nH]c(-c2ccccc2)n1)Nc1cccc(C(=O)Nc2cccc(C(F)(F)F)c2)c1	x	x	1.0%	x	x
Cc1ccc(C2C=C(c3ccc(Cl)cc3)Nc3nc(NC(=O)c4ccco4)nn32)cc1 (stereo not drawn)	x	31.6µM*	22.4µM*	-27.9%	-1.9%
O=C(Cn1c(=O)c2c(ncn2Cc2ccccc2)n(Cc2ccccc2)c1=O)NCCc1ccccc1	x	x	-10.7%	x	x
Nc1cc(C(=O)O)ccc1N1CCCCCC1	14.6%	-6.3%[59 µM]	3.4%	8.4%	-3.1%
Cc1ccc(Nc2nc(NCC3CC3)nc3ccsc23)c(C)c1	x	x	39.8µM*	x	-2.0%
CC(C)(C)c1ccc(C(=O)N2CCN(C(=O)c3nnn4c3COC(c3ccccc3)C4)CC2)cc1 (stereo not drawn)	x	x	32.4%	x	x
Cc1ccc(-n2c(=O)c3c(cnn3C)n(Cc3ccc(Cl)cc3)c2=O)cc1	x	17.3%[59 µM]	-3.2%	89.1µM*	x
O=[N+]([O-])c1nn(-c2ccc(Cl)cc2)n(O)c1=NCc1ccccc1Cl	11.7%	u	24.6%	8.7%	6.0%
CCOC(=O)C1CCN(c2nc3ccccc3n3c(=O)n(CC(=O)Nc4ccccc4C#N)nc23)CC1	x	x	-22.7%	x	x
CCOc1ccc(CCNC(=O)CSC(=S)N2CCCC2)cc1OCC	x	39.8µM*	-34.7%	u	-0.3%
N#Cc1ccc(NCCc2cccc3cccnc23)nc1	x	x	-4.7%	x	x
CC(=O)NC(Nc1nc2c(s1)CCCC2)(C(F)(F)F)C(F)(F)F	-6.1%	50.1µM*	u	-11.5%	-3.9%
COc1ccc(S(=O)(=O)N2CCC(N3CCN(Cc4ccccc4)CC3)CC2)cc1	u	22.4µM*	u	-25.4%	-1.0%
CCOC(=O)c1cc(S(=O)(=O)N2CCN(c3cccc(OC)c3)CC2)[nH]n1	x	u	u	3.8%	-6.2%
O=C(O)c1cccc2c1C(=O)c1cccc3snc-2c13	25.3%	56.2µM*	-19.4%	4.0%	-3.2%
Cc1cc(C(=O)N/N=C/c2ccc(-c3ccc([N+](=O)[O-])cc3Cl)o2)n[nH]1	-20.2%	50.1µM*	-21.4%	-12.2%	-0.1%
O=C(O)c1cccc([N+](=O)[O-])c1C(=O)Nc1nc2ccccc2s1	1.5%	79.4µM*	-1.3%	-22.6%	-4.6%
COc1ccc(OC)c(S(=O)(=O)CC(=O)c2cc3ccc(OC)cc3oc2=O)c1	-9.7%	-12.6%	x	-9.0%	-5.4%
CC(=O)Nc1ccc2c(O)cc(S(=O)(=O)O)cc2c1	x	x	u	-4.8%	-2.3%
CCCc1nnc(NC(=O)COc2ccc3c(c2)OCO3)s1	-10.6%	4.7%	-2.2%	-12.8%	-0.2%
N[C@@H](CO)C(=O)O	63.1µM*!	x	u	13.7%	-5.9%
CSc1ccc(NC(=O)Nc2ccc(C(=O)NCC(=O)O)cc2)cc1	-13.2%	35.5µM*	u	-7.4%	6.5%
CCOc1cc(C(=S)N2CCOCC2)ccc1OC(=O)c1cccc(C)c1	-3.0%	u	-9.6%	-5.2%	-2.7%
O=C(O)CC/C(=C\c1ccc(N2CCCC2)c([N+](=O)[O-])c1)c1nc2ccccc2s1	-19.1%	12.6µM*	u	u	-4.2%
CC(=O)Nc1ccc(NC(=O)c2nc(S(=O)(=O)Cc3cccc(C)c3)ncc2Cl)cc1	-3.3%	44.7µM*	-9.5%	u	-19.0%
CCOc1ccc(-n2c(CCc3ccccc3)n[nH]c2=S)cc1	-14.2%	u	u	-11.1%	-1.9%
COc1ccc(OC)c(CCNC(=O)CSc2ccsc2[N+](=O)[O-])c1	5.3%	31.6µM*	-14.4%	-8.9%	3.1%
CCOC(=O)C(C(=O)Nc1ccccn1)C1CCCCC1 (stereo not drawn)	-16.6%	50.1µM*	u	2.7%	-2.6%
COc1ccc(S(=O)(=O)N=C2C=C(C)C(=O)C(C)=C2)cc1	-2.0%	-28.3%[59 µM]	u	-1.2%	-7.1%

Screens from PubChem.
